# Test results reported in PubChem BioAssay (Tox21).
# Where “and” joins values, the source holds several entries; their conditions need not be identical. Identical values can stand only once. Where a structure was tested more than once in an assay, its records may differ in their call. Calls of active or inactive are those of the source. Entries that show only a call come without a potency. Unless noted, calls come from the whole dose curve; as a rule, active = well fitted curve in the direction sought with a large enough effect in the repeat runs; inconclusive = weak or mixed curves; inactive = no such curve, though single readings can be large; an effect the other way counts as inactive or inconclusive.
# Tests used:
# [1] = qHTS assay to identify small molecule antagonists of the glucocorticoid receptor (GR) signaling pathway - cell viability counter screen (AID 720693); note: nearly all actives have a fitted effect of over 55% in size
# [2] = qHTS assay for identifying genotoxic compounds that show differential cytotoxicity against isogenic chicken DT40 cell lines with known DNA damage response pathways - wild type cell line (AID 743012); note: nearly all actives have a fitted effect of over 60% in size; note: potency is the fitted concentration of half-maximal effect
# How it was run: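 300 wt DT40 cells/well; cpd (DMSO) pintool-transferred after ~0.5 h at 37 C/5% CO2; 40 h incubation; CellTiter-Glo added, 30 min RT; luminescence read.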
# [3] = qHTS assay for identifying genotoxic compounds that show differential cytotoxicity against isogenic chicken DT40 cell lines with known DNA damage response pathways - Rev3 mutant cell line (AID 743014); note: nearly all actives have a fitted effect of over 55% in size; note: potency is the fitted concentration of half-maximal effect
# [4] = qHTS assay for identifying genotoxic compounds that show differential cytotoxicity against isogenic chicken DT40 cell lines with known DNA damage response pathways - Rad54/Ku70 mutant cell line (AID 743015); note: nearly all actives have a fitted effect of over 60% in size; note: potency is the fitted concentration of half-maximal effect
# [5] = qHTS assay to identify small molecule antagonists of the androgen receptor (AR) signaling pathway using the MDA cell line - cell viability counter screen (AID 743041; note: nearly all actives have a fitted effect of over 45% in size; note: potency is the fitted concentration of half-maximal effect)
# How it was run: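 Compound exposure lasted 16 h at 37C in MDA-kb2 AR-luc cells stimulated with R1881. Protease-based CellTiter-Fluor reagent was applied for the final 30 min and fluorescence measured.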
# [6] = qHTS assay to identify small molecule antagonists of the thyroid receptor (TR) signaling pathway - cell viability counter screen (AID 743064); note: nearly all actives have a fitted effect of over 50% in size; note: potency is the fitted concentration of half-maximal effect
# How it was run: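 CellTiter-Fluor readout, 30 min at 37 °C/5% CO2, following 23.5 h incubation of GH3.TRE-Luc cells with test compound and 1 nM T3 (final).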
# [7] = qHTS assay to identify small molecule antagonists of the thyroid receptor (TR) signaling pathway (AID 743065); note: nearly all actives have a fitted effect of over 55% in size; note: potency is the fitted concentration of half-maximal effect
# How it was run: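 GH3.TRE-Luc rat pituitary cells (two TREs driving luciferase) were dosed with compound, then stimulated with 1 nM T3 (final) for 23.5 h at 37 C. ONE-Glo luminescence was the read-out, with CellTiter-Fluor fluorescence as the cytotoxicity counter-screen.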
# [8] = tested on: thyroid hormone receptor (rat, GH3 cells); assay: qHTS assay to identify small molecule agonists of the thyroid receptor (TR) signaling pathway (AID 743066; calls by dose curve)
# [9] = molecular target: Estrogen receptor (Homo sapiens) (UniProt P03372); assay: qHTS assay to identify small molecule antagonists of the estrogen receptor alpha (ER-alpha) signaling pathway (AID 743069; active = well fitted curve in the direction sought with a large enough effect in the signal ratio in the repeat runs, not every such curve was filed as active; inconclusive = weak or mixed curves, or effect the other way; inactive = no such curve, though single readings can be large or run the other way; the % refers to the signal ratio; note: potency is the fitted concentration of half-maximal effect)
# How it was run: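 In this cell-based reporter format, GripTite HEK293 cells harbouring ER-alpha-UAS-bla were grown overnight with 2% charcoal-stripped FBS, dosed with DMSO-dissolved compounds, then challenged with 17beta-estradiol. After 18 hr at 37C, beta-lactamase activity was detected by FRET fluorescence.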
# [10] = qHTS assay to identify small molecule antagonists of the estrogen receptor alpha (ER-alpha) signaling pathway - cell viability counter screen (AID 743074; calls by dose curve; note: nearly all actives have a fitted effect of over 45% in size; note: potency is the fitted concentration of half-maximal effect)
# [11] = molecular target: Estrogen receptor (Homo sapiens) (UniProt P03372); assay: qHTS assay to identify small molecule agonists of the estrogen receptor alpha (ER-alpha) signaling pathway (AID 743075; calls by dose curve; note: potency is the fitted concentration of half-maximal effect)
# [12] = molecular target: Estrogen receptor (Homo sapiens) (UniProt P03372); assay: qHTS assay to identify small molecule agonists of the estrogen receptor alpha (ER-alpha) signaling pathway using the BG1 cell line (AID 743079); note: nearly all actives have a fitted effect of over 20% in size; note: potency is the fitted concentration of half-maximal effect
# [13] = qHTS assay to identify small molecule antagonists of the estrogen receptor alpha (ER-alpha) signaling pathway using the BG1 cell line (AID 743080; calls by dose curve;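 note: BG1 cells stimulated with 17beta-estradiol alongside compound; nearly all actives have a fitted effect of over 25% in size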; note: potency is the fitted concentration of half-maximal effect)
# How it was run: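 Luciferase inhibition measured with ONE-Glo after 30 min at RT in BG1Luc4E2 cells given test compounds and 17beta-estradiol for 21.5 h at 37 C; CellTiter-Fluor viability read in the same wells beforehand.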
# [14] = qHTS assay to identify small molecule antagonists of the estrogen receptor alpha (ER-alpha) signaling pathway using the BG1 cell line - cell viability counter screen (AID 743081);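 note: compound given together with 17beta-estradiol as the ER stimulus; nearly all actives have a fitted effect of over 45% in size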; note: potency is the fitted concentration of half-maximal effect
# Aromatase (Homo sapiens) = Aromatase (Homo sapiens) (UniProt P11511); assay: qHTS assay to identify aromatase inhibitors (AID 743083); note: nearly all actives have a fitted effect of over 55% in size; note: potency is the fitted concentration of half-maximal effect
# [15] = qHTS assay to identify aromatase inhibitors - cell viability counter screen (AID 743084); note: potency is the fitted concentration of half-maximal effect
# [16] = qHTS assay to identify small molecule antagonists of the androgen receptor (AR) signaling pathway - cell viability counter screen (AID 743033; note: nearly all actives have a fitted effect of over 45% in size)
# [17] = molecular target: Androgen receptor (Homo sapiens) (UniProt P10275); assay: qHTS assay to identify small molecule antagonists of the androgen receptor (AR) signaling pathway (AID 743035; active = well fitted inhibition curve with a large enough effect in the signal ratio in the repeat runs, not every such curve was filed as active; inconclusive = weak or mixed curves, or effect the other way; inactive = no such curve, though single readings can be large or run the other way; the % refers to the signal ratio)
# How it was run: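 In this cell-based reporter screen, compounds were tested in concentration series against R1881-activated HEK293 cells expressing beta-lactamase under UAS control; after 16 h at 37C, FRET substrate was added and fluorescence read 2 h later.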
# [18] = molecular target: Androgen receptor (Homo sapiens) (UniProt P10275); assay: qHTS assay to identify small molecule agonists of the androgen receptor (AR) signaling pathway using the MDA cell line (AID 743040; note: nearly all actives have a fitted effect of over 20% in size)
# How it was run: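 Testing was done with the MDA-kb2 AR-luc line, a human breast carcinoma stably transfected with MMTV-luciferase containing AR and GR response elements. Cells were exposed 16 h at 37C before ONE-Glo luminescence detection.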
# [19] = molecular target: Androgen receptor (Homo sapiens) (UniProt P10275); assay: qHTS assay to identify small molecule antagonists of the androgen receptor (AR) signaling pathway using the MDA cell line (AID 743042; note: nearly all actives have a fitted effect of over 55% in size)
# How it was run: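 MDA-kb2 breast carcinoma cells carrying MMTV-luciferase (AR/GR responsive) were co-treated with compounds and the agonist R1881 for 16 h at 37C. Inhibition read as ONE-Glo luminescence; CellTiter-Fluor fluorescence measured in parallel for cytotoxicity.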
# Chain of Aromatase (Homo sapiens) (P11511 whole entry, looked up): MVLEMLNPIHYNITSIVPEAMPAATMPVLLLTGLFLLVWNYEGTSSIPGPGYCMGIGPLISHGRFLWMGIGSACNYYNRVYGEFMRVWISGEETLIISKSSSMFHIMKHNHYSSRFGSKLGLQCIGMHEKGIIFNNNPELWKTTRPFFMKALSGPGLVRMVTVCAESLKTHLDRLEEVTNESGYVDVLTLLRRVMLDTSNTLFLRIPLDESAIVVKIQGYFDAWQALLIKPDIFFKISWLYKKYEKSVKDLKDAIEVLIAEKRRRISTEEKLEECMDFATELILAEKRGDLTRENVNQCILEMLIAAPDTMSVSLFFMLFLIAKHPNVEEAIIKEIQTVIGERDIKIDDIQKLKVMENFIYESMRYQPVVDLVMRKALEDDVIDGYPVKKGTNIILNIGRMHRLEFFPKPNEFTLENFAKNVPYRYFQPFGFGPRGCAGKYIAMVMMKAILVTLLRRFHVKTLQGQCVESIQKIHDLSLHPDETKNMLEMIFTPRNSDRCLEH
# Chain of Estrogen receptor (Homo sapiens) (P03372 whole entry, looked up): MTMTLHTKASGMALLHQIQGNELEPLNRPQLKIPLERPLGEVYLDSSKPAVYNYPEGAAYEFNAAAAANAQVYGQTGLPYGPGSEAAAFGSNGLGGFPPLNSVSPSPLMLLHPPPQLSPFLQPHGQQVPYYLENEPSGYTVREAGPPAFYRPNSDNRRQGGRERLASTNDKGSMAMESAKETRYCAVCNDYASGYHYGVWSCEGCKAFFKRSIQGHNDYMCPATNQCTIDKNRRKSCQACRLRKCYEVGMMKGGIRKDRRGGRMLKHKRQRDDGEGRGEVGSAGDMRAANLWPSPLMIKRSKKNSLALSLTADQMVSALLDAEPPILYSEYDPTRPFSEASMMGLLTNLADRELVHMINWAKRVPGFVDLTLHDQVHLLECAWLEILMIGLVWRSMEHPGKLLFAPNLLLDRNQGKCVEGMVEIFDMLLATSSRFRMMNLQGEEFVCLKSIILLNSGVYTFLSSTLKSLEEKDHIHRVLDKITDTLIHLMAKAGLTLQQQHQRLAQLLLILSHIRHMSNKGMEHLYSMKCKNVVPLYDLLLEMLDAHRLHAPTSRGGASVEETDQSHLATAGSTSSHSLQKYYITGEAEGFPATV
# Chain of Androgen receptor (Homo sapiens) (P10275 whole entry, looked up): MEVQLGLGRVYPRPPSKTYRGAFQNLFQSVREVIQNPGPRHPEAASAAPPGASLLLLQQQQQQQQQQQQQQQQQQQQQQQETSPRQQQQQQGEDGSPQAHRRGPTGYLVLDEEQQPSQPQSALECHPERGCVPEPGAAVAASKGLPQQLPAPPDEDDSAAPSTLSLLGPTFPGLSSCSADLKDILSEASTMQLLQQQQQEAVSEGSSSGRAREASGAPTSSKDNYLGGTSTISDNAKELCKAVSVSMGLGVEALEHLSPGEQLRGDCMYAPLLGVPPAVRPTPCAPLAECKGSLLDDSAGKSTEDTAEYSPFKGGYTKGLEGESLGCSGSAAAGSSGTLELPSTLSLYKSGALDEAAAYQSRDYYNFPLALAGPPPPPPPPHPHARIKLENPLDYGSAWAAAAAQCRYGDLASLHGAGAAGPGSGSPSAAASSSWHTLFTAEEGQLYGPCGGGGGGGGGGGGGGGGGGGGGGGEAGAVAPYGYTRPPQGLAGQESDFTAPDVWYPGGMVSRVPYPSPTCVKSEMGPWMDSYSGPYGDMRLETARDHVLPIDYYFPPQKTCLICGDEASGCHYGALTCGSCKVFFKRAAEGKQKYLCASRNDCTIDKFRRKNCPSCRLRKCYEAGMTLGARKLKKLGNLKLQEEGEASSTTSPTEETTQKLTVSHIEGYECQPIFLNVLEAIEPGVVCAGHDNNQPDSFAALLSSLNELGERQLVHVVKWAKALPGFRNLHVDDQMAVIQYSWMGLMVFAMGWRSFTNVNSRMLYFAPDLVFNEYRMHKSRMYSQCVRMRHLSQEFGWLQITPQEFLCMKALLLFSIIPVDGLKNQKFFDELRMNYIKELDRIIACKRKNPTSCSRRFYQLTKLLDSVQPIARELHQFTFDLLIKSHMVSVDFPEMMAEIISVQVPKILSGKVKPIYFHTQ
SMILES,Potency [1],Potency [2],Potency [3],Potency [4],Potency [5],Potency [6],Potency [7],Potency [8],Potency [9],Potency [10],Potency [11],Potency [12],Potency [13],Potency [14],Potency (Aromatase (Homo sapiens)),Potency [15],outcome [16],outcome [17],Potency [18],outcome [19]
CCCNC(=O)NS(=O)(=O)c1ccc(Cl)cc1,inactive,inactive,inactive,inactive,inactive,inactive,inactive,inactive,inactive,inactive,inactive,inactive,inactive,inactive,inactive,inactive,,,,
Nc1ccc(O)c(C(=O)O)c1,inactive,inactive,inactive,inactive,inactive,inactive,,,inactive,inactive,inactive,inactive and 68.6 µM (active),inactive,inactive,inactive,inactive,inactive,,,
NC(N)=O,inactive,inactive and 24.3 µM (active),inactive and 17.2 µM (active),inactive and 21.7 µM (active),inactive,inactive,inactive,inactive,inactive,inactive,inactive,inactive,inactive,inactive,inactive,inactive,inactive,,,
OC(Cn1cncn1)(Cn1cncn1)c1ccc(F)cc1F,inactive,inactive,inactive,inactive,inactive,inactive,inactive,inactive,inactive,inactive,inactive,inactive,inactive,inactive,,inactive,inactive,,,
CCCCC(CC)COC(=O)/C=C/c1ccc(OC)cc1 (stereo not drawn),inactive,inactive,inactive,inactive,inactive,inactive,inactive,inactive,inactive,inactive,inactive,inactive,inactive,inactive,inactive,inactive,,inactive,inactive,inactive
Nc1ccn([C@H]2CC[C@@H](CO)O2)c(=O)n1,inactive,,24.3 µM (active),53.5 µM (active) and 24.3 µM (active),inactive,inactive,inactive,inactive,inactive,inactive,inactive,inactive,inactive,inactive,inactive,inactive,,,,
OCCc1ccccc1,inactive,inactive,inactive,inactive,inactive,inactive,inactive,inactive,,inactive,,,,inactive,inactive,inactive,,,,
Cc1cn([C@H]2C[C@H](N=[N+]=[N-])[C@@H](CO)O2)c(=O)[nH]c1=O,inactive,,,,inactive,inactive,inactive,inactive,inactive,inactive,inactive,inactive and 17.7 µM (active),inactive,inactive,inactive,inactive,,,,
COc1c2occc2cc2ccc(=O)oc12,inactive,inactive,inactive,inactive,inactive,,,,,inactive and 1.74 µM (active),,,,inactive,,,,,,
C/C=C/c1ccc(OC)cc1,inactive,inactive,inactive,inactive,inactive,inactive,inactive,inactive,,inactive,,,,inactive,inactive,inactive,,,,
O=C1CN(/N=C/c2ccc([N+](=O)[O-])o2)C(=O)N1,inactive,60.9 µM (active),54.3 µM (active) and 68.6 µM (active),60.9 µM (active),15.6 µM (active) and 54.3 µM (active) and 48.6 µM (active),60.9 µM (active) and 68.6 µM (active),inactive,inactive,49 µM [inconclusive] (active),inactive,2.39 µM [inconclusive] (active) and inactive,531 nM (active) and inactive,inactive,43.1 µM (active),26.6 µM (active) and 43.1 µM (active),30.5 µM (active),,,,
O=c1cc[nH]c(=S)[nH]1,inactive,inactive,inactive,inactive,inactive,inactive,inactive,inactive,inactive,inactive,inactive,inactive,inactive,inactive,inactive,inactive,,,,
CC(=O)NS(=O)(=O)c1ccc(N)cc1,inactive,inactive,inactive,inactive,inactive,inactive,inactive,inactive,inactive,inactive,inactive,inactive,inactive,inactive,inactive,inactive,,,,
Cc1ccc(S(=O)(=O)NC(=O)NN2CCCCCC2)cc1,inactive,inactive,inactive and 68.6 µM (active),inactive,inactive,inactive,inactive,inactive,inactive,inactive,inactive,inactive and 30.6 µM (active),inactive,inactive,inactive,inactive,,,,
NS(=O)(=O)c1cc(C(=O)O)c(NCc2ccco2)cc1Cl,inactive,inactive,inactive,inactive,inactive,inactive,inactive,inactive,inactive,inactive,inactive,15 µM (active),inactive,inactive,,inactive,,,,
Cn1cc[nH]c1=S,inactive,inactive,inactive,inactive,inactive,inactive,inactive,inactive,inactive,inactive,inactive,inactive,inactive,inactive,inactive,inactive,,,,
CCCCCCCCCCCCCCCC(=O)O,inactive,11.9 µM (active) and inactive,inactive,inactive,inactive,inactive,inactive,inactive,,inactive,,,,inactive,inactive,inactive,,,,

SMILES,Potency [1],Potency [2],Potency [3],Potency [4],Potency [5],Potency [6],Potency [7],Potency [8],Potency [9],Potency [10],Potency [11],Potency [12],Potency [13],Potency [14],Potency (Aromatase (Homo sapiens)),Potency [15],outcome [16],outcome [17],Potency [18],outcome [19]
CCCCC1C(=O)N(c2ccccc2)N(c2ccccc2)C1=O,inactive,inactive,inactive,inactive,inactive,inactive,inactive,inactive,inactive,inactive,inactive,inactive,inactive,inactive,inactive,inactive,,,,
O=C(O)CCC(=O)O,inactive,inactive,inactive,inactive,inactive,inactive,inactive,inactive,inactive,inactive,inactive,inactive,inactive,inactive,inactive,inactive,,,,
O=S(=O)(O)c1ccc2cc(O)ccc2c1,inactive,inactive,inactive,inactive,inactive,inactive,inactive,inactive,,inactive,,,,inactive,inactive,inactive,,,,
NC(=O)NC1NC(=O)NC1=O (stereo not drawn),inactive,inactive,inactive,inactive,inactive,inactive,inactive,inactive,,inactive,,,,inactive,inactive,inactive,,,,
NC(=O)c1ccccc1O,inactive,inactive,inactive,inactive,inactive,inactive,inactive,inactive,inactive,inactive,inactive,inactive,inactive,inactive,inactive,inactive,,,,
Cc1cc(=O)[nH]c(=S)[nH]1,inactive,inactive,inactive,inactive,inactive,inactive,inactive,inactive,inactive,inactive,inactive,inactive,inactive,inactive,inactive,inactive,,,,
N=C(N)c1ccc(OCCCCCOc2ccc(C(=N)N)cc2)cc1,,1.88 µM (active) and 5.42 µM (active) and 1.31 µM (active),2.98 µM (active) and 2.16 µM (active) and 1.85 µM (active),2.66 µM (active) and 2.72 µM (active) and 1.65 µM (active),inactive,60.8 µM (active) and 46.4 µM (active),26.6 µM (active) and 60.8 µM (active) and 58.4 µM (active),inactive,12 µM [inconclusive] (active) and 15.4 µM [inconclusive] (active) and 46.8 µM [inconclusive] (active),inactive,inactive,,11.9 µM (active) and 46.4 µM (active),inactive,26.1 µM (active),inactive,,,,
O=C(C1CCCCC1)N1CC(=O)N2CCc3ccccc3C2C1 (stereo not drawn),inactive,inactive,inactive,inactive,inactive,inactive,inactive,inactive,,inactive,,,,inactive,inactive,inactive,,,,
C[C@]12C=CC(=O)C=C1CC[C@@H]1[C@@H]2[C@@H](O)C[C@@]2(C)[C@H]1CC[C@]2(O)C(=O)CO,inactive,inactive,inactive,,inactive,inactive,inactive,inactive,,inactive,inactive,inactive,,inactive,inactive,inactive,,,,
Cc1ccccc1C(OCCN(C)C)c1ccccc1 (stereo not drawn),inactive,,inactive and 61.1 µM (active) and 54.5 µM (active),inactive and 61.1 µM (active) and 68.6 µM (active),inactive,,21.1 µM (active) and 27.3 µM (active),inactive,inactive,inactive,inactive,inactive,inactive,inactive,inactive,inactive,,,,
Nc1ccc(S(=O)(=O)Nc2nccs2)cc1,inactive,inactive,inactive,inactive,inactive,inactive,,,inactive,inactive,inactive,inactive,inactive,inactive,inactive,inactive,,,,
O=C1NC(=O)c2ccccc21,inactive,inactive,inactive,inactive,inactive,inactive,inactive,inactive,,inactive,,,,inactive,inactive,inactive,,,,
O=C(O)CCCCC(=O)O,inactive,,,,inactive,inactive,inactive,inactive,inactive,inactive,inactive,inactive,inactive,inactive,inactive,inactive,inactive,,,
O=C(c1ccccc1)C(O)c1ccccc1 (stereo not drawn),inactive,inactive,inactive,inactive,inactive,inactive,inactive,inactive,,inactive,,,,inactive,inactive,inactive,,,,
CCC1(c2ccccc2)C(=O)NCNC1=O,inactive,,,,inactive,inactive,inactive,inactive,,inactive,,,,inactive,inactive,inactive,,,,
O=C(O)c1cccc([N+](=O)[O-])c1,inactive,inactive,inactive,inactive,inactive,inactive,inactive,inactive,,inactive,,,,inactive,inactive,inactive,,,,
